In PubChem BioAssay (NCI) one finds growth data, which are given here for nine compounds.

The panel holds about 83,000 compounds, 20% with a hit somewhere; the sample as a whole holds those more often.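 Negative percent growth values reflect cell death: -40 means 40% of the cells present at the start died, and -100 means all died.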 Unmarked numbers belong to inactive results. Active and inactive are the calls of the source. How the source made its calls: active means growth percent below 10; inactive means the rest.

What all share (test): NCI-60 one-dose screen, 48 h (100 = growth as untreated, 0 = no growth, -100 = all killed)
One test relates to NCI-H23 lung. To be noted: 10 µM unless noted.
Another test relates to NCI-H226 lung. To be noted: 10 µM unless noted.
A further test concerns NCI-H322M lung. To be noted: 10 µM unless noted.
For another test, the system named is NCI-H460 lung. The following applies: 10 µM unless noted.
The next test has as its system HOP-92 NSCLC. To be noted: 10 µM.
The next test has as its system NCI-H522 lung. To be noted: 10 µM.
A further test concerns A549/ATCC NSCLC. The following applies: 10 µM unless noted.
For the next test, the system named is 786-0 renal. The following applies: 10 µM unless noted.
The test system of the next test is COLO 205 colon. The following applies: 10 µM unless noted.
In another test the test system is DU-145 prostate. The following applies: 10 µM unless noted.
Another test has as its system K-562 leukemia. The following applies: 10 µM unless noted.
For another test, the system named is MALME-3M melanoma. To be noted: 10 µM unless noted.
A further test has as its system MDA-MB-231 breast. The following applies: 10 µM unless noted.
The test system of the next test is RXF 393 renal. The following applies: 10 µM unless noted.
In another test the test system is SF-268 CNS. The following applies: 10 µM unless noted.
The next test relates to SF-295 CNS. The following applies: 10 µM unless noted.
A further test concerns SF-539 CNS. The following applies: 10 µM unless noted.
Another test deals with UACC-257 melanoma. To be noted: 10 µM unless noted.
A further test relates to M14 melanoma. The following applies: 10 µM unless noted.

Take `CNCCCNCCCCNCCCN1C(=O)c2ccc3c4c(ccc(c24)C1=O)C(=O)N(CCCNCc1ccccc1OC)C3=O`: the growth was 24.9% in the test on NCI-H23 lung; 35.7% in the test on NCI-H226 lung; 22.8% with NCI-H322M lung; 13.5% in the test on NCI-H460 lung; 69% in the test with HOP-92 NSCLC; 31.3% with NCI-H522 lung. For the same compound, the growth in the test on A549/ATCC NSCLC was 21.6%; with 786-0 renal it was 38.6%; with COLO 205 colon it was 10.8%; in the test with DU-145 prostate it was 29.1%; in the test on K-562 leukemia, 20.2%; with MALME-3M melanoma, -26.1% (active). The growth in the test with MDA-MB-231 breast is 47.3%; with RXF 393 renal it was 20.1%; in the test with SF-268 CNS, 17.7%; in the test on SF-295 CNS it was 22.1%; with SF-539 CNS, 21.7%; in the test with UACC-257 melanoma, 29.2%. Also, the growth in the test with M14 melanoma was 24%.
In the case of `O=C(N/N=C/c1cc(Cl)ccc1O)C(=O)N/N=C/c1cc(Cl)ccc1O`, the growth in the test with NCI-H23 lung was 80%; in the test with NCI-H226 lung, 74.9%; with NCI-H322M lung it was 61.6%; with NCI-H460 lung, 34.8%; with HOP-92 NSCLC, 51.9%; in the test on NCI-H522 lung, 62.7%. Besides, the growth is 52.6% with A549/ATCC NSCLC; 65.2% in the test with 786-0 renal; 75.2% in the test on COLO 205 colon; 71.1% with DU-145 prostate; 51.9% in the test on K-562 leukemia; 80.1% with MALME-3M melanoma. Also, the growth is 76.5% in the test with MDA-MB-231 breast; 80.3% with RXF 393 renal; 56.5% with SF-268 CNS; 52.2% in the test with SF-295 CNS; 57.3% in the test with SF-539 CNS; 69.6% in the test on UACC-257 melanoma. Besides, the growth with M14 melanoma was 78.6%.
Regarding `CCOC(=O)c1ccc2n1CCCc1cnc(NC(C)=O)nc1-2`, the growth in the test on NCI-H23 lung was 112%; with NCI-H226 lung it was 82.4%; in the test with NCI-H322M lung it was 110%; with NCI-H460 lung, 112%; in the test on HOP-92 NSCLC it was 82.2%; with NCI-H522 lung, 97%. Besides, the growth in the test with A549/ATCC NSCLC was 109%; with 786-0 renal, 99.4%; with COLO 205 colon it was 122%; in the test with DU-145 prostate it was 111%; in the test with K-562 leukemia, 102%; with MALME-3M melanoma, 110%. Besides, the growth with MDA-MB-231 breast is 106%; with RXF 393 renal, 96.6%; in the test with SF-268 CNS, 96.2%; with SF-295 CNS, 100%; with SF-539 CNS, 95.1%; with UACC-257 melanoma, 115%. Also, the growth with M14 melanoma is 99.9%.
For the compound `COC(=O)C(C)[C@H]1CC[C@@H]2[C@]1(C)CC=C1[C@]23C=C[C@]2(C[C@@H](OC(C)=O)CC[C@]12C)C(C(=O)OC)C3C(=O)OC` (stereo not given in full), the growth in the test with NCI-H23 lung is 92.3%; in the test with NCI-H226 lung, 89.8%; in the test with NCI-H322M lung it was 102%; with NCI-H460 lung it was 101%; in the test on HOP-92 NSCLC, 83.5%; with NCI-H522 lung, 96.8%. Moreover, the growth with A549/ATCC NSCLC is 91.5%; in the test with 786-0 renal, 105%; in the test on COLO 205 colon, 98.8%; in the test with DU-145 prostate, 99.6%; in the test on K-562 leukemia, 48.8%; in the test with MALME-3M melanoma, 73.1%. Besides, the growth was 89.5% in the test with MDA-MB-231 breast; 102% with RXF 393 renal; 90.5% in the test with SF-268 CNS; 88.4% in the test on SF-295 CNS; 99.3% in the test with SF-539 CNS; 97.5% in the test with UACC-257 melanoma. In the test with M14 melanoma, the growth was 96.5%.
For the compound `CCCC(=O)NNc1[nH]c(-c2cc(OC)c(OC)c(OC)c2)cc1C(=O)OCC`, the growth in the test with NCI-H23 lung is 107%; in the test with NCI-H226 lung, 103%; in the test with NCI-H322M lung, 145%; in the test on NCI-H460 lung it was 123%; in the test with HOP-92 NSCLC, 84.8%; in the test on NCI-H522 lung it was 105%. For the same compound, the growth in the test with A549/ATCC NSCLC was 115%; with 786-0 renal it was 92.5%; in the test on COLO 205 colon it was 34.3%; with DU-145 prostate it was 94.5%; in the test on K-562 leukemia, 37.9%; with MDA-MB-231 breast, 107%. Also, the growth in the test with RXF 393 renal is 105%; in the test with SF-268 CNS it was 120%; in the test with SF-295 CNS it was 95.3%; with SF-539 CNS it was 91.6%; with UACC-257 melanoma, 106%.
On to `COc1ccc(/C=C/C(=O)/C=C/c2cc3ccccc3[nH]c2=O)cc1`, for which the growth in the test on NCI-H23 lung is 70.4%; in the test on NCI-H226 lung, 90.9%; in the test on NCI-H322M lung, 109%; with NCI-H460 lung, 92.7%; in the test on HOP-92 NSCLC, 89.8%; in the test with NCI-H522 lung it was 48.8%. Further, the growth with A549/ATCC NSCLC was 51.3%; in the test on 786-0 renal, 93.1%; in the test with COLO 205 colon, 55.8%; in the test with DU-145 prostate, 81.2%; in the test on K-562 leukemia, 4.13% (active); with MALME-3M melanoma, 32.6%. Besides, the growth with MDA-MB-231 breast was 64.5%; in the test with RXF 393 renal it was 30.6%; in the test with SF-268 CNS, 47.8%; in the test with SF-295 CNS it was 104%; in the test with UACC-257 melanoma it was 74.8%; with M14 melanoma, 72.9%.
For `Cc1nnc(-c2cc3c(ccc4ccccc43)oc2=O)c2cn(-c3ccc(Cl)cc3)nc12`, the growth with NCI-H23 lung is 86.9%; in the test with NCI-H226 lung it was 92%; in the test with NCI-H322M lung it was 98.8%; in the test with NCI-H460 lung it was 94.5%; in the test with HOP-92 NSCLC, 85.9%; in the test with NCI-H522 lung it was 81.2%. Further, the growth in the test with A549/ATCC NSCLC is 95.2%; in the test on 786-0 renal, 97.5%; in the test on COLO 205 colon, 111%; in the test with DU-145 prostate, 107%; in the test with K-562 leukemia, 80.6%; in the test on MDA-MB-231 breast it was 77.5%. Moreover, the growth in the test on RXF 393 renal is 103%; in the test with SF-268 CNS, 87.3%; in the test with SF-295 CNS, 95.9%; in the test with SF-539 CNS it was 114%; in the test with UACC-257 melanoma, 109%; in the test on M14 melanoma, 98.1%.
Take `O=C(O)c1occ(Cl)c1Cl`: the growth was 112% in the test on NCI-H23 lung; 114% with NCI-H226 lung; 116% in the test on NCI-H322M lung; 118% in the test with NCI-H460 lung; 95.3% in the test on HOP-92 NSCLC; 116% with NCI-H522 lung. Moreover, the growth in the test on A549/ATCC NSCLC is 97.8%; in the test on 786-0 renal, 111%; with COLO 205 colon, 114%; in the test on DU-145 prostate, 114%; with K-562 leukemia, 101%; in the test on MDA-MB-231 breast, 110%. The growth was 108% in the test on RXF 393 renal; 113% in the test with SF-268 CNS; 101% in the test with SF-295 CNS; 111% in the test with SF-539 CNS; 108% in the test with UACC-257 melanoma; 114% with M14 melanoma.
With `CC(=O)c1nn(-c2ccc(C)cc2)cc1C(=O)c1cc2c(ccc3ccccc32)oc1=O`, the growth in the test on NCI-H23 lung was 91.2%; in the test on NCI-H226 lung, 90.1%; in the test on NCI-H322M lung, 91.5%; in the test on NCI-H460 lung it was 100%; with HOP-92 NSCLC, 77.6%; with NCI-H522 lung it was 81.5%. For the same compound, the growth was 96.8% with A549/ATCC NSCLC; 93.4% in the test with 786-0 renal; 107% in the test on COLO 205 colon; 110% in the test on DU-145 prostate; 81.2% with K-562 leukemia; 73% in the test with MDA-MB-231 breast. For the same compound, the growth in the test on RXF 393 renal is 126%; in the test with SF-268 CNS it was 99.5%; with SF-295 CNS, 92.1%; with SF-539 CNS, 94.1%; with UACC-257 melanoma, 104%; in the test with M14 melanoma, 91.3%.
